Only some compounds are listed: those with a hit (about 19% of all), similar ones and a draw of the others.
DT40 TDP1 no CPT = qHTS for Inhibitors of human tyrosyl-DNA phosphodiesterase 1 (TDP1): qHTS in cells in absence of CPT. DT40 Tdp1-/- hTDP1 cells, no CPT, ATP luminescence, 48 h. Potency, µM (top dose mostly 46.2 µM), for the others: top-dose activity change, negative = growth inhibition, hits mostly inhibitors. actives 15% (n = 420,000). AID 686978, 2013; note: potency is the fitted concentration of half-maximal effect; nearly all actives have a fitted effect of over 55% in size
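A cellular qHTS used chicken DT40 cells lacking endogenous Tdp1 but carrying stably transfected human TDP1. Compounds were applied without camptothecin, and cell growth kinetics were judged by ATP-dependent luminescence after ≥48 hr.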
HT1080 IDH1KD tx = toxicity to HT-1080 IDH1 knockdown cells (counter line); HT-1080 IDH1 knockdown viability, ATP luminescence, 48 h; Potency, µM (highest dose often 46.1 µM), without a hit: at the highest dose activity, negative = toxicity, hits mostly cytotoxic; actives 2% (n = 360,000); AID 686971;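 note: potency is the fitted concentration of half-maximal effect; 0% = DMSO wells and -100% = cell-free medium wells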
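IDH1KD HT-1080 cells, 750/well, RPMI + 5% FBS; compound pinned after 2 h settling; 48 h, 37 °C; CellTiter-Glo luminescence; % activity normalised to DMSO and no-cell wells; curves fitted, classed by r2 and efficacy.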
IL-1B inflam inh = blocks inflammasome-driven IL-1 beta release. THP-1 LPS/ATP IL-1B secretion, AlphaLISA, 16 h; active compounds read low. activity change, % at 57.5 µM. actives 4.7% (n = 360,000); in the data active = activity change below about -50%; inconclusive = mostly about -30% to -49%
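Secreted IL-1B measured by AlphaLISA bead assay after 16 h compound exposure of THP-1 cells; compounds (final up to 57.5 uM) added 1 h before LPS (250 ng/mL) and ATP (1.25 mM) stimulation; lower signal means less secretion.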
HT1080-NT tox = kills 2HG-producing HT-1080-NT fibrosarcoma cells; HT-1080-NT fibrosarcoma viability, CellTiter-Glo ATP luminescence, 48 h; Potency, µM (titrated, usually from 46.1 µM), inactives show top-dose activity, negative = less viability, actives largely listed as cytotoxic; actives 1.6% (n = 360,000); AID 686970;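 note: NT is the 2HG producing partner of a matched IDH1 knockdown line; potency is the fitted concentration of half-maximal effect; 0% = DMSO-treated cells and -100% = media-only wells without cells; nearly all actives have a fitted effect of over 55% in size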
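Luminescent CellTiter-Glo readout after 48 hours of compound exposure at 37 degrees C defined viability of HT-1080-NT cells. Activity was normalized to DMSO wells and cell-free media wells; concentration-response curves were fitted and assigned curve classes.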
DT40 TDP1 CPT = growth inhibition of DT40 Tdp1-/-;hTDP1 cells with camptothecin (screen for TDP1 inhibitors). chicken DT40 Tdp1-/-;hTDP1 cells + 20 nM CPT, ATP luminescence, 48 h. Potency, µM (series often up to 46.2 µM), without a hit: at the highest dose activity change, negative = growth inhibition, actives largely listed as inhibitors. actives 12% (n = 420,000). AID 686979; note: potency is the fitted concentration of half-maximal effect; nearly all actives have a fitted effect of over 55% in size
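Cell growth measured by CellTiter-Glo luminescence after a minimum 48 h, 37 C compound exposure with 20 nM CPT in Tdp1-knockout DT40 cells stably expressing hTDP1, seeded 400/well; qHTS titration format.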
An asterisk follows results filed as active; [ ] = dose if it differs, or a comment. Unless noted, calls come from the whole dose curve; as a rule, active = well fitted curve in the direction sought with a large enough effect; inconclusive = small, poorly fitted or top-dose-only effect, or another doubt; inactive = no such curve, though single readings can be large; an effect the other way counts as inactive or inconclusive. Unless noted, % is set by controls: 0 for no effect and ±100 for the full control effect.

Results for Cc1ccc(N2C(=O)[C@@H]3C(C(=O)C(c4ccccc4)c4ccccc4)=NN[C@@H]3C2=O)cc1 ?
DT40 TDP1 no CPT: -24%; HT1080 IDH1KD tx: 8%; IL-1B inflam inh: 22; HT1080-NT tox: 6%; DT40 TDP1 CPT: -23%

What do the screens show for `COc1ccc(-n2c(=O)c3c4c(sc3n(Cc3ccccc3)c2=O)CCC4)c(OC)c1`?
DT40 TDP1 no CPT: 23µM*; DT40 TDP1 CPT: inconclusive

How did CCCCn1c(SCC(=O)NC2CC2)nnc1-c1ccncc1 do in these assays?
DT40 TDP1 no CPT: 0%; HT1080 IDH1KD tx: 11%; IL-1B inflam inh: 4; HT1080-NT tox: 12%; DT40 TDP1 CPT: 4%

Results for O=C(NCCc1ccncc1)c1cnn(-c2ncc3c(n2)-c2ccccc2CCC3)c1C1CC1 ?
DT40 TDP1 no CPT: inconclusive; DT40 TDP1 CPT: 12%[9.04 µM]

What do the screens show for `O=C(O)c1cc2ccccc2c(Cc2c(O)c(C(=O)O)cc3ccccc23)c1O`?
DT40 TDP1 no CPT: -15%; DT40 TDP1 CPT: 0%

What do the screens show for `S=C1SCN(Cc2cccnc2)CN1Cc1ccccc1`?
DT40 TDP1 no CPT: 4.6µM*; HT1080 IDH1KD tx: 21µM*; IL-1B inflam inh: -107*; HT1080-NT tox: inconclusive; DT40 TDP1 CPT: 2.9µM*

Results for COc1cc(C(=O)N/N=C2\CCS(=O)(=O)c3ccc(F)cc32)cc(OC)c1OC ?
DT40 TDP1 no CPT: inconclusive; HT1080 IDH1KD tx: 1%; IL-1B inflam inh: 9; HT1080-NT tox: 0%; DT40 TDP1 CPT: -14%

Results for CCc1ccc(CN2CCc3nc(N4CCN(c5ccccc5F)CC4)ncc3C2)cc1 ?
DT40 TDP1 no CPT: 18µM*; DT40 TDP1 CPT: inconclusive

How did CC1CCCCN1C(=O)CSc1nnc(-c2ccccc2O)o1 (centres undefined) do in these assays?
DT40 TDP1 no CPT: inconclusive; HT1080 IDH1KD tx: -20%; IL-1B inflam inh: 40; HT1080-NT tox: -10%; DT40 TDP1 CPT: inconclusive

Results for Cc1ccccc1N1CCN(S(=O)(=O)c2cccs2)CC1 ?
DT40 TDP1 no CPT: -1%; HT1080 IDH1KD tx: -10%; IL-1B inflam inh: -54*; HT1080-NT tox: 5%; DT40 TDP1 CPT: -11%

Results for COc1ccc(C(=O)NC(=S)Nc2ccccc2N2CCCCC2)cc1[N+](=O)[O-] ?
DT40 TDP1 no CPT: 6.5µM*; HT1080 IDH1KD tx: -19%; IL-1B inflam inh: 18; HT1080-NT tox: -21%; DT40 TDP1 CPT: 12µM*

How did COCCn1c(=O)[nH]c2cc(C(=O)N3CCN(c4cccc(C(F)(F)F)c4)CC3)ccc2c1=O do in these assays?
DT40 TDP1 no CPT: 13µM*; HT1080 IDH1KD tx: 1%; IL-1B inflam inh: -7; HT1080-NT tox: -16%; DT40 TDP1 CPT: 21µM*

Results for CN(CC(=O)Nc1cccc(F)c1)C(=O)c1cccc(S(=O)(=O)N2CCN(c3ccc(F)cc3)CC2)c1 ?
DT40 TDP1 no CPT: 21µM*; HT1080 IDH1KD tx: inconclusive; IL-1B inflam inh: -1; HT1080-NT tox: -22%; DT40 TDP1 CPT: 21µM*

How did COc1ccc(-c2n[nH]c(C)c2-c2cc(OC)ccc2O)cc1 do in these assays?
DT40 TDP1 no CPT: inconclusive; HT1080 IDH1KD tx: -2%; IL-1B inflam inh: -10; HT1080-NT tox: -2%; DT40 TDP1 CPT: inconclusive

How did O=C1CCC[C@@H]2C[C@@]3(C[C@@H]4CCN1[C@H]24)Nc1cc(Cl)ccc1NC3=NCc1ccccc1 do in these assays?
DT40 TDP1 no CPT: inconclusive; HT1080 IDH1KD tx: 0%; IL-1B inflam inh: 24; HT1080-NT tox: 3%; DT40 TDP1 CPT: inconclusive

How did COc1ccc(N(C)S(=O)(=O)c2cccc(C(=O)Nc3ccc4c(c3)OCCO4)c2)cc1 do in these assays?
DT40 TDP1 no CPT: 15µM*; HT1080 IDH1KD tx: -10%; IL-1B inflam inh: -14; HT1080-NT tox: -2%; DT40 TDP1 CPT: 16µM*

How did CC1(C(=O)O)CCC(C(=O)Nc2ccc(S(N)(=O)=O)cc2)C1(C)C (centres undefined) do in these assays?
DT40 TDP1 no CPT: -3%; HT1080 IDH1KD tx: 3%; IL-1B inflam inh: 16; HT1080-NT tox: 5%; DT40 TDP1 CPT: -9%

What do the screens show for `CN(C)c1cc2c(cc1NC(=O)c1ccc(F)cc1)n(C)c(=O)n2C`?
DT40 TDP1 no CPT: 23µM*; DT40 TDP1 CPT: inconclusive

What do the screens show for `CCCCCCn1c(=O)n2n(c1=O)C[C@]1(OC(=O)NC3CC3)CN(S(=O)(=O)c3ccc(C)cc3)C[C@]1(O)C2`?
DT40 TDP1 no CPT: 12µM*; HT1080 IDH1KD tx: -9%; IL-1B inflam inh: 19; HT1080-NT tox: -13%; DT40 TDP1 CPT: inconclusive

What do the screens show for `C=CCn1c(SCC(=O)N2CC(=O)Nc3ccccc32)nc2scc(-c3ccccc3)c2c1=O`?
DT40 TDP1 no CPT: inconclusive; HT1080 IDH1KD tx: 6%; IL-1B inflam inh: -52*; HT1080-NT tox: -16%; DT40 TDP1 CPT: inconclusive

What do the screens show for `Cc1ccccc1OCCCSc1nc2ccccc2[nH]1`?
DT40 TDP1 no CPT: 16µM*; HT1080 IDH1KD tx: -24%; IL-1B inflam inh: -81*; HT1080-NT tox: -19%; DT40 TDP1 CPT: inconclusive

Results for CCc1ccc2c(c1)NC(=O)C2(C)Cc1ccc(Cl)s1 (centres undefined) ?
DT40 TDP1 no CPT: inconclusive; HT1080 IDH1KD tx: inconclusive; IL-1B inflam inh: -8; HT1080-NT tox: inconclusive; DT40 TDP1 CPT: inconclusive

Results for CN(C(=O)CCl)C1CCCc2ccccc21 (centres undefined) ?
DT40 TDP1 no CPT: 2.9µM*; HT1080 IDH1KD tx: inconclusive; IL-1B inflam inh: -107*; HT1080-NT tox: inconclusive; DT40 TDP1 CPT: 2.6µM*

Results for CC(=O)Nc1ccc(-c2ccnc3c2CC(C(=O)Nc2cccc(OC(F)(F)F)c2)O3)cc1 (centres undefined) ?
DT40 TDP1 no CPT: 18µM*; HT1080 IDH1KD tx: inconclusive; IL-1B inflam inh: -13; HT1080-NT tox: inconclusive; DT40 TDP1 CPT: 21µM*

Results for COc1ccc(NC(=S)NN(C)C(=S)Nc2ccc(OC)cc2)cc1 ?
DT40 TDP1 no CPT: inconclusive; HT1080 IDH1KD tx: 1.3µM*; IL-1B inflam inh: 30; HT1080-NT tox: 1.5µM*; DT40 TDP1 CPT: inconclusive

How did Clc1ccc(-c2c[n+](Cc3cccc(Cl)c3)c3n2CCC3)cc1 do in these assays?
DT40 TDP1 no CPT: 8.2µM*; HT1080 IDH1KD tx: inconclusive; IL-1B inflam inh: -74*; HT1080-NT tox: -26%; DT40 TDP1 CPT: 10µM*

High-throughput results as filed in PubChem BioAssay.
